Laboratory results: PubChem BioAssay (NCATS)
Unmarked numbers belong to inactive results. Inconclusive results are not listed. Entries that show only a call come without a potency. Active and inactive are the calls of the source. The call rests on the fitted dose curve; in most records, active means well fitted curve in the direction sought with a large enough effect; inconclusive means small, poorly fitted or top-dose-only effect, or another doubt; inactive means no such curve, though single readings can be large; an effect the other way counts as inactive or inconclusive.

Assays:
[1] = target: Tyrosine-protein kinase Yes (Homo sapiens) (UniProt P07947); assay: qHTS for small molecule inhibitors of Yes1 kinase: Primary Screen (AID 686947); further: nearly all actives have a fitted effect of over 60% in size; further: potency means the concentration at half of the fitted maximal effect
Outline: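 ADP-Glo luminescence reports ADP formed by 4 nM Yes1 phosphorylating poly(E4Y) (0.3 mg/mL) with 0.1 mM ATP for 60 min at room temperature, following 20 min compound preincubation; normalised between DMSO wells with and without enzyme.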

[2] = qHTS for small molecule inhibitors of Yes1 kinase: Counter Assay (AID 686950);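 further: no kinase present so only ADP-Glo detection of a fixed ADP amount is tested; luminescence from ADP-Glo reporting ADP in a fixed ATP and ADP mixture; series mostly up to about 77 µM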
Outline: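 Measuring interference with ADP-Glo, the assay ran 60 min at room temperature on an ATP/ADP mix lacking enzyme. Values were normalized to ATP-plus-ADP (maximum) and ATP-only (minimum) DMSO controls.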

[3] = qHTS Assay for Identifying Gametocytocidal Compounds (AID 743244); further: potency means the concentration at half of the fitted maximal effect;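 on max response: actives lower the fluorescent signal which means gametocytes are killed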; conditions: P. falciparum 3D7 stage III-V gametocytes, alamarBlue, 72 h; max response: stronger effect = lower value
Outline: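 In this qHTS viability screen, late-stage 3D7 gametocytes are incubated with compound for 72 h, then with alamarBlue for 24 h; reduced resorufin fluorescence marks killing.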

Sequence of Tyrosine-protein kinase Yes (Homo sapiens) (P07947 whole entry, looked up): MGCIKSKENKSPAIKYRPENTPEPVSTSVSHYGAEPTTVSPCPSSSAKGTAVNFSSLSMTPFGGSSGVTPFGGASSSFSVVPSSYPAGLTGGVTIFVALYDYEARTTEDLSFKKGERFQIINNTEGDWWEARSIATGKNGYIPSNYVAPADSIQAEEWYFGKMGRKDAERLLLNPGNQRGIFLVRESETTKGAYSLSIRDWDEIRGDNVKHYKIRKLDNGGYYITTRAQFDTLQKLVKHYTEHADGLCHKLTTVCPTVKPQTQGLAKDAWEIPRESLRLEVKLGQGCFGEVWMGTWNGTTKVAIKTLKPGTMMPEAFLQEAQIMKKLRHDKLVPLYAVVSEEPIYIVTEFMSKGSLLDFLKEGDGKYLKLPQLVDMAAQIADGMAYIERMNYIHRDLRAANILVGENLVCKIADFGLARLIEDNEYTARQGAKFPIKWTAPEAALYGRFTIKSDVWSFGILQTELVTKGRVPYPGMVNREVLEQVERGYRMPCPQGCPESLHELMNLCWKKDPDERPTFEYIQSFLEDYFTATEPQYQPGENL

| Compound | Potency [1] | outcome [2] | Potency [3] | max response [3] [%] |
| --- | --- | --- | --- | --- |
| CC(C)C[C@H](NC(=O)CNC(=O)c1cc(Cl)ccc1Cl)B(O)O | inactive | inactive | 18.7 µM (active) | – |
| COc1ccc(C=Cc2cc(OC)c(OC)c(OC)c2)cc1O | inactive | inactive | – | 18.2 |
| CC(=O)Nc1sc2c(c1-c1nc3ccccc3s1)CNC2 | inactive | inactive | – | 20.9 |
| Cc1[nH]c2ccccc2c1CCNCc1ccc(C=CC(=O)NO)cc1 | 13.7 µM (active) | inactive | 1.18 µM (active) | – |
| CC1=C(CO)C(=O)O[C@@H]([C@@H](C)[C@H]2CC[C@H]3[C@@H]4C[C@H]5O[C@]56[C@@H](O)C=CC(=O)[C@]6(C)[C@@H]4CC[C@]23C)C1 | inactive | inactive | 0.372 µM (active) | – |
| O=C(O)[C@H](Cc1c[nH]c2ccccc12)N1C(=O)c2ccccc2C1=O | inactive | inactive | – | 33.4 |
| COc1cc2nccc(Oc3ccc(NC(=O)C4(C(=O)Nc5ccc(F)cc5)CC4)cc3)c2cc1OC | 1.09 µM (active) | inactive | – | 4.76 |
| CC=C1NC(=O)[C@H]2CSSCCC=C[C@H](CC(=O)N[C@H](C(C)C)C(=O)N2)OC(=O)[C@H](C(C)C)NC1=O | inactive | inactive | 0.59 µM (active) | – |
| Nc1ccccc1NC(=O)c1ccc(CNc2nccc(-c3cccnc3)n2)cc1 | inactive | inactive | 11.8 µM (active) | – |
| Nc1nc(Nc2ccc(S(N)(=O)=O)cc2)nn1C(=O)c1c(F)cccc1F | 0.772 µM (active) | inactive | 11.8 µM (active) | – |
| Nc1ccccc1NC(=O)c1ccc(CNC(=O)OCc2cccnc2)cc1 | 15.4 µM (active) | inactive | – | -2.71 |
